Measurements: the supplement of paper PMC10498489
The campaign covered roughly 2,300 compounds. About 330 (14%) showed activity.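 Rule for the calls: active = median modified Z-score above 1.96; inactive = 1.96 or below.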 The list is a sample of the results.

What follows are compounds tested on HepG2 Srxn1-GFP reporter cells (+30 nM CDDO-Me) (assay: Srxn1-GFP intensity median modified Z-score relative to plate median; higher = stronger NRF2 / oxidative stress reporter activation, active = hit call of the paper). Conditions: 10 µM; exposure time: 24h.
In short: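 In 96-well plates holding 20,000 HepG2 Srxn1-GFP BAC reporter cells per well, compound at 10 μM and an NRF2 activator at 30 nM were added together for 24 h, with DMSO at ≤0.1%, across three replicate plates. After fixation in formaldehyde and Hoechst staining, confocal images were analysed cell by cell for cytoplasmic GFP, and images containing under 100 cells were excluded. Values are replicate medians of the per-plate modified Z-score of GFP intensity, scaled by 1.4826 × median absolute deviation.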

SMILES | Srxn1-GFP intensity median modified Z-score
COC(=O)C(NC(=O)CCCCn1cnc2c(N)ncnc21)C(C)C (stereo not drawn) | 1.19 (inactive)
Cc1[nH]c(=O)[nH]c1O [euspeclibcmpd1742] | -0.283 (inactive)
CC1O[C@@H](Oc2c(-c3ccc(O)c(O)c3)oc3cc(O)cc(O)c3c2=O)[C@H](O)[C@H](O)[C@H]1O (stereo partly drawn) [euspeclibcmpd1694] | -0.35 (inactive)
NC[C@H]1O[C@H](OC2[C@@H](N)C[C@@H](N)[C@H](O[C@H]3O[C@H](CO)[C@@H](O)[C@H](N)[C@H]3O)[C@H]2O)[C@H](O)[C@@H](O)[C@@H]1O (stereo partly drawn) [euspeclibcmpd168] | -0.199 (inactive)
CC(=O)OC1CCC23C(=O)OC45CCC(c6coc(O)c6)C4(C)CCC2C5CCC3(O)C1 (stereo not drawn) [euspeclibcmpd1387] | -1.25 (inactive)
CCC1C(=O)OC[C@@H]1Cc1cncn1C (stereo partly drawn) [euspeclibcmpd2263] | 0.439 (inactive)
N=c1[nH]ccs1 [euspeclibcmpd1106] | 0.0281 (inactive)
CCc1ccc2c(O)c3c(O)c4c(c(O)c3cc2c1C(=O)OC)C(=O)C=CC4=O [euspeclibcmpd1950] | 1.63 (inactive)
C=C[C@](C)(O)CCC=C(C)C [euspeclibcmpd1465] | -0.00229 (inactive)
CC(C(=O)O)c1ccc2c(c1)[nH]c1ccc(Cl)cc12 (stereo not drawn) [euspeclibcmpd425] | 0.027 (inactive)
c1ccc(C2CN3CCSC3=N2)cc1 (stereo not drawn) [euspeclibcmpd2122] | 1.03 (inactive)
CC(C)N=c1nccc[nH]1 [euspeclibcmpd1194] | -0.779 (inactive)
CC(=O)OCC[N+](C)(C)C [euspeclibcmpd13] | -0.276 (inactive)
CCCCNc1ccc(C(=O)OCCOCCOCCOCCOCCOCCOCCOCCOCCOC)cc1 [euspeclibcmpd1214] | 5.26 (active)
CCC(=O)O[C@H]1[C@H](O[C@@H]2[C@@H](C)[C@H](O[C@H]3C[C@@](C)(OC)[C@@H](O)[C@H](C)O3)C(C)C(=O)O[C@H](CC)[C@@](C)(O)[C@H](O)C(C)C(=O)C(C)C[C@@]2(C)O)O[C@H](C)C[C@@H]1N(C)C (stereo partly drawn) [euspeclibcmpd411] | 0.128 (inactive)
O=C(c1ccccc1)c1ccc(Cl)cc1O | 1.14 (inactive)
O=C(O)CCCCC1CCSS1 (stereo not drawn) [euspeclibcmpd1157] | 0.0225 (inactive)
O=C(O)CCCCCCCCCCCCC1C=CCC1 (stereo not drawn) [euspeclibcmpd1516] | 10.6 (active)
COc1ccc(-c2coc3c4c(c(CC=C(C)C)c(O)c3c2=O)OC(C)(C)C=C4)cc1 [euspeclibcmpd2167] | -0.398 (inactive)
CC1(C)CC[C@]2(C(=O)O)CC[C@]3(C)C(=CCC4[C@@]5(C)CC[C@H](O)[C@@](C)(CO)C5CC[C@]43C)C2C1 (stereo partly drawn) [euspeclibcmpd1554] | -0.176 (inactive)
O=c1c(-c2ccc(Br)cc2)coc2cc(O)ccc12 | 0.373 (inactive)
O=C(N/N=C/c1ccc([N+](=O)[O-])o1)c1ccc(Br)cc1 | 4.87 (active)

SMILES | Srxn1-GFP intensity median modified Z-score
N=c1[nH]c(=O)c2[nH]c(=O)cnc2[nH]1 [euspeclibcmpd1707] | -0.214 (inactive)
Cc1ccc(Cl)c(Nc2ccccc2C(=O)O)c1Cl [euspeclibcmpd2058] | 0.0269 (inactive)
CN1CCN(C(=O)Oc2c3nccnc3c(O)n2-c2ccc(Cl)cn2)CC1 [euspeclibcmpd2130] | -0.245 (inactive)
CC(C)c1c(C(=O)Nc2ccccc2)c(-c2ccccc2)c(-c2ccc(F)cc2)n1CC[C@@H](O)C[C@@H](O)CC(=O)O [euspeclibcmpd2076] | 0.0135 (inactive)
COc1c(-c2coc3cc4c(cc3c2=O)CC(OC(C)=O)C(C)(C)O4)ccc2c1C=CC(C)(C)O2 (stereo not drawn) [euspeclibcmpd1654] | 13.6 (active)
CC(=O)OC1CC(OC(C)=O)C2(C)C(CC(OC(C)=O)C3(C)C2CCC2(C)C(c4ccoc4)OC(=O)C4OC423)C1(C)C (stereo not drawn) [euspeclibcmpd1940] | 0.483 (inactive)
C[C@]12C=CC(=O)CC1=CCC1C2[C@@H](O)C[C@@]2(C)C1CC[C@]2(O)C(=O)COC(=O)CCC(=O)O (stereo partly drawn) [euspeclibcmpd794] | 0.608 (inactive)
O=c1c(O)c(-c2ccc(O)c(O)c2)oc2cc(O)cc(O)c12 | 0.376 (inactive)
CC(=O)NC1C(O)OC(CO)C(O)C1O (stereo not drawn) [euspeclibcmpd1995] | -0.204 (inactive)
CC(C)c1c(O)ccc2c1CCC1C(C)(C)CCC[C@]21C (stereo partly drawn) [euspeclibcmpd1572] | 8.09 (active)
C[C@H]1O[C@H](O[C@H]2[C@H](O)[C@@H](O)[C@@H](O[C@H]3[C@H](O)[C@@H](O)C(O)O[C@@H]3CO)O[C@@H]2CO)[C@H](O)[C@@H](O)[C@@H]1N[C@H]1C=C(CO)[C@@H](O)[C@H](O)[C@H]1O (stereo partly drawn) [euspeclibcmpd430] | -0.321 (inactive)
CC(C)C1CC[C@@H](C)CC1=O (stereo partly drawn) [euspeclibcmpd1630] | -0.168 (inactive)
N=c1c2ccccc2[nH]c2ccccc12 [euspeclibcmpd350] | 15 (active)
CN(C)CCN(Cc1ccc(Cl)cc1)c1ccccn1 [euspeclibcmpd1219] | -0.833 (inactive)
CC=C(C1=CC(=O)C(OC)=CC1=O)c1ccc(OC)cc1 [euspeclibcmpd1441] | 5.77 (active)
COc1ccc(/C=C2/COc3ccc(Br)cc3C2=O)cc1O | 1.17 (inactive)
CC(C)n1c(C=CC(O)CC(O)CC(=O)O)c(-c2ccc(F)cc2)c2ccccc21 (stereo not drawn) [euspeclibcmpd1968] | 3.35 (active)
CCOc1cc2c(cc1/C=C/C(=O)N(C)C(C)c1ccc(-n3cncn3)cc1)OC(C)C2 (stereo not drawn) | 0.413 (inactive)
Cc1nnc(SC=C2CSC3C(NC(=O)Cn4cnnn4)C(=O)N3C2C(=O)O)s1 (stereo not drawn) [euspeclibcmpd2337] | 0.336 (inactive)
O=C1/C(=C/c2cccs2)CSC/C1=C/c1cccs1 | 13.2 (active)
COc1ccc2c(c1)OCC(Cc1ccc(OC)c(O)c1)C2=O (stereo not drawn) [euspeclibcmpd1628] | 21.4 (active)
